Compound activity from PubChem BioAssay.
This is a sample that favours compounds with a hit; in the whole collection about 3.4% have one here.
FBW7 act: FBW7 E3 ligase activators, primary screen, biochemical, AlphaScreen, human. F-box/WD repeat-containing protein 7 (Homo sapiens), Q969H0. AlphaScreen FBW7–phospho-cyclin E peptide binding, activator screen. normalized activity (activation), % at 26.1 µM. 650,000 tested, 0.13% active; in the data active = normalized activity above about 1.9%;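 note: purified mutant Fbw7 with reduced substrate affinity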
Target sequence (Q969H0 whole entry, looked up): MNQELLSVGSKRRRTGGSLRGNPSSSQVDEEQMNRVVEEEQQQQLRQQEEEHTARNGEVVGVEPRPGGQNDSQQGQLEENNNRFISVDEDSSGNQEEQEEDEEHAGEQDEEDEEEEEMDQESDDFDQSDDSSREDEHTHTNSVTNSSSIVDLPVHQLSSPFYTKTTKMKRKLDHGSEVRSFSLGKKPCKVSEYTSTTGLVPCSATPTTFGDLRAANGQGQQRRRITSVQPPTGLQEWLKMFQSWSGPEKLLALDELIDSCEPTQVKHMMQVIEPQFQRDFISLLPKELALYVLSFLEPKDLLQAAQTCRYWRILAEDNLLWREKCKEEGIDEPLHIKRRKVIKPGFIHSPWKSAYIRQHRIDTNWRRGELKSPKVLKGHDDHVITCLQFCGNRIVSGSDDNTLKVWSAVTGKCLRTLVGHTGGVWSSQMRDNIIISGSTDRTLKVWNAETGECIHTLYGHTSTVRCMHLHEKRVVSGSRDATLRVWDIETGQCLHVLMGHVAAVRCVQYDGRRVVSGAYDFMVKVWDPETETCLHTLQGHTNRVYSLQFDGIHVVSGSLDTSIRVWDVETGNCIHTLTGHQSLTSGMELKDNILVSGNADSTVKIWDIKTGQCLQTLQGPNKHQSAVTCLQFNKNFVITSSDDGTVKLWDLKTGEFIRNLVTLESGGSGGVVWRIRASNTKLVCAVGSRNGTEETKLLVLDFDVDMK
MITF inh: MITF inhibitors, primary screen, biochemical, AlphaScreen, human. inhibition, % at 2.6 µM. AID 1259374, 2018. AlphaScreen MITF homodimerization, bead proximity signal. Microphthalmia-associated transcription factor (Homo sapiens), O75030. 650,000 tested, 0.91% active; in the data active = inhibition above about 50%;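 note: 0% = vehicle wells with protein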
TEAD-YAP block: TEAD-YAP interaction inhibition, primary screen, TEAD-YAP interaction inhibitor project, luminescence, HEK-TIYL cells. TEAD-Gal4/YAP UAS-luciferase luminescence. inhibition, % at 9.12 µM. 640,000 tested, 1.4% active. AID 1259422, 2018; in the data active = inhibition above about 32%;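 note: 0% = median of test compound wells and 100% = reference inhibitor wells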
GPR151 ag: activators of human GPR151, primary screen, cell-based, PathHunter beta-arrestin, luminescence | G-protein coupled receptor 151 (Homo sapiens), Q8TDV0 | PathHunter beta-arrestin GPR151 cells | activation, % at 11.2 µM | 650,000 tested, 1% active | AID 1508602, 2020; in the data active = activation above about 4.9%;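 note: 0% = median of compound wells and 100% = cells with positive control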
The depositor's hits bear a star; nt = no result shown.

SMILES	FBW7 act	MITF inh	TEAD-YAP block	GPR151 ag
CCc1ccc(CNCCc2c[nH]c3ccccc23)cc1	0	19	3	0
Nc1ccc(N2CCNCC2)cc1	-1	49	-3	-1
CC(C)(C)n1cc(C(=O)c2ccc3ccccc3c2O)cn1	0	-9	50*	0
c1ccc2c(N3CCNCC3)cccc2c1	0	-16	2	4
Cc1ccc(NC(=O)CCC(=O)Nc2ccc(Cl)cc2C(=O)c2ccccc2)cc1	0	5	4	0
COc1ccc(OC)c(N2C(=O)/C(=C\c3ccco3)C(=O)NC2=S)c1	0	79*	-7	4
COC(=O)C[C@@](O)(CCC(C)(C)O)C(=O)O[C@@H]1C(OC)=C[C@]23CCCN2CCc2cc4c(cc2[C@@H]13)OCO4	1	7	101*	-2
CC1(C)C(=O)C=C[C@@]2(C)C1=C(O)C(=O)[C@]1(C)C2CC[C@@]2(C)[C@H](c3ccoc3)C[C@H]3O[C@]321 (stereo partly specified)	0	-11	65*	2
COc1cccc(CN2CCN(c3ccc([N+](=O)[O-])cc3)CC2)c1	0	40	4	4
O=C1NC(=S)N(c2ccccc2F)C(=O)/C1=C\c1ccco1	0	72*	-8	0
C=CCN1C(=O)/C(=C/c2ccco2)C(=O)NC1=S	-1	77*	8	-1
COc1ccc(/C=C/c2cc(O)cc(O)c2)cc1	0	-3	92*	-6
CC(N)[C@H](O)c1ccc(O)c(O)c1 (stereo partly specified)	0	89*	-2	0
CCOC(=O)c1n[nH]c(N[N+](=O)[O-])n1	0	-7	-1	1
CC(C)(C)n1cc(C(=O)c2ccccc2O)cn1	0	9	-35	1
Cc1ccc2oc(C(=O)OC(C)C(C)CN(C)C)cc2c1 (stereo unspecified)	2.5*	10	17	-2
CCN1CCN(Cc2ccc(Cl)c(Cl)c2)CC1	0	-13	1	1
CN1/C(=C/C=C/c2oc3ccccc3[n+]2C)Oc2ccccc21 (tested in a mixture with another compound)	0	3	79*	0
Cc1ccc(CC2(CCc3ccncc3)C(=O)N(C)C(=O)N(C)C2=O)s1	0	-18	-14	-1
COc1ccc(O)c(CN2CCN(Cc3ccccc3Cl)CC2)c1	0	51*	-3	-1
N#CC1=C(N)Oc2c(c(=O)oc3ccccc23)C1c1cccc(OC(=O)c2cccs2)c1 (stereo unspecified)	0	-12	-8	-1
CN1C2CCC1/C(=C\c1cccnc1)C(=O)/C2=C/c1cccnc1	1	22	53*	0
CO[C@@H]1C(O)[C@H](O[C@H]2CC[C@@]3(C=O)[C@H](CC[C@@H]4[C@@H]3CC[C@]3(C)[C@@H](C5=CC(=O)OC5)CC[C@]43O)C2)OC(C)[C@@H]1O (stereo partly specified)	0	-4	101*	-1
O=C(c1ccccc1)c1cc(Br)ccc1NC(=O)c1cc2ccccc2oc1=O	0	-11	12	1
CCOC(=O)C1C2NC(=S)N(c3ccccc3)C1(C)Oc1c(OCC)cccc12 (stereo unspecified)	0	35	-7	0
SMILES	FBW7 act	MITF inh	TEAD-YAP block	GPR151 ag
CCOC(=O)c1[nH]c(C)c(C=C(C#N)C#N)c1C	1	9	5	-1
Cc1ccc(-c2nc(CSCC(=O)N3CCC4(CC3)OCCO4)c(C)o2)cc1	0	1	50*	-1
CCN1/C(=C/C=C/c2oc3ccc(-c4ccccc4)cc3[n+]2CC)Oc2ccc(-c3ccccc3)cc21 (tested in a mixture with another compound)	0	-35	82*	1
CCOC(=O)C1(c2ccccc2)CCN(Cc2ccc(O)c(C(=O)OC)c2)CC1	0	7	35*	0
O=C1NC(=O)N(Cc2ccco2)C(=O)/C1=C\c1ccc(-c2cccc([N+](=O)[O-])c2)o1	0	50	4	1
O=C1NC(=S)NC(=O)C1=Cc1cc2c(cc1[N+](=O)[O-])OCO2	-1	86*	-1	0
CCC(COC(=O)NC)NC(=O)Oc1cccc(C)c1 (stereo unspecified)	0	3	5	-1
COc1ccc(N2CCN(CCC#N)CC2)cc1	0	57*	0	0
O=Cc1cn(Cc2cccc([N+](=O)[O-])c2)c2ccccc12	-1	-4	48*	-1
C[C@H]1OC(O[C@H]2[C@@H](O)CC(O[C@H]3[C@@H](O)C[C@H](O[C@H]4CC[C@]5(C)C6CC[C@]7(C)[C@@H](C8=CC(=O)OC8)[C@@H](O)C[C@]7(O)[C@@H]6CC[C@@H]5C4)O[C@@H]3C)O[C@@H]2C)C[C@H](O)C1O (stereo partly specified)	0	11	78*	3
N#Cc1ccccc1NC(=O)c1cccn(Cc2ccc(F)cc2)c1=O	0	1	11	2
CC(C)[C@@H]1NC(=O)[C@H](C)OC(=O)[C@@H](C(C)C)NC(=O)[C@@H](C(C)C)OC(=O)[C@H](C(C)C)NC(=O)[C@H](C)OC(=O)[C@@H](C(C)C)NC(=O)[C@@H](C(C)C)OC(=O)[C@H](C(C)C)NC(=O)[C@H](C)OC(=O)[C@@H](C(C)C)NC(=O)[C@@H](C(C)C)OC1=O	0	2	96*	2
COc1[nH]c2ccccc2c1C=C(C#N)C#N	0	7	71*	1
CCOC(=O)C1C2NC(=S)N(CCOC)C1(C)Oc1ccccc12 (stereo unspecified)	0	-4	4	0
C[N+]1(C)CCC(OC(=O)C(c2ccccc2)c2ccccc2)CC1	0	-9	3	-1
O=C1NC(=O)N(Cc2ccco2)C(=O)/C1=C\c1ccco1	-1	31	-3	-1
O=c1oc2ccccc2c(O)c1C(c1ccncc1)c1c(O)c2ccccc2oc1=O	0	6	2	-1
CC(C)CCn1c(=O)c(C(=O)Nc2nc3ccc(Cl)cc3s2)c(O)c2ccccc21	0	-14	-3	0
O=C(Cc1ccccc1)N1CCN(Cc2cccc(Cl)c2)CC1	0	46	15	-1
O=c1cccc2n1CC1CC2CN(Cc2ccc3ccccc3c2)C1 (stereo unspecified)	0	14	-7	2
O=C(Cc1ccccc1)N1CCN(Cc2ccccn2)CC1	-1	47	0	0
C=CCOC(=O)C1C2NC(=S)NC1(C)Oc1ccccc12 (stereo unspecified)	0	0	36*	0
CCOC(=N)Cc1c[nH]c2ccccc12	1	6	6	0
